GPR151 ag: activators of human GPR151. Q8TDV0. PathHunter beta-arrestin GPR151 cells, luminescence. activation, % at 11.2 µM. hit rate 1% among 650,000. AID 1508602; in the data active means activation above about 4.9%;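 further: 0% = median of compound wells and 100% = cells with positive control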
TEAD-YAP inh: TEAD-YAP interaction inhibition; HEK-TIYL cells, TEAD-Gal4/YAP UAS-luciferase luminescence; inhibition, % at 9.12 µM; hit rate 1.4% among 640,000; AID 1259422; in the data active means inhibition above about 32%;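 further: 0% = median of test compound wells and 100% = reference inhibitor wells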
MITF inh: human MITF inhibition, primary screen | O75030 | AlphaScreen MITF homodimerization, bead proximity signal | inhibition, % at 2.6 µM | hit rate 0.91% among 650,000 | AID 1259374; in the data active means inhibition above about 50%;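 further: 0% = vehicle wells with protein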
Target sequence (O75030 whole entry, looked up): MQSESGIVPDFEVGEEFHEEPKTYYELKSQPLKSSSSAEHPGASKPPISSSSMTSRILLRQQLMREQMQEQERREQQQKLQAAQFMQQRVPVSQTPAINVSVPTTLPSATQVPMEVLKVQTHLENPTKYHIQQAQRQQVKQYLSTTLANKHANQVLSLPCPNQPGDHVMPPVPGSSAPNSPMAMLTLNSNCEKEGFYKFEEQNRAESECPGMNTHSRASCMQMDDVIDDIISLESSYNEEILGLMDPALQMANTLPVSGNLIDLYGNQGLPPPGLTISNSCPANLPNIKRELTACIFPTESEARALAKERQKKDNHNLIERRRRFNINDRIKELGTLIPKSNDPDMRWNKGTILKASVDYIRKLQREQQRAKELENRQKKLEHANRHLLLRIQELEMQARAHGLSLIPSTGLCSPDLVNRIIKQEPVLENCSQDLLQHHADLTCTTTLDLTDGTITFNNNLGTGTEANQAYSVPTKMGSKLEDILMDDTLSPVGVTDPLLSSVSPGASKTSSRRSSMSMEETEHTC
FBW7 activator: activators of human E3 ligase FBW7; Q969H0; AlphaScreen FBW7–phospho-cyclin E peptide binding, activator screen; normalized activity (activation), % at 26.1 µM; hit rate 0.13% among 650,000; in the data active means normalized activity above about 1.9%;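 further: purified mutant Fbw7 with reduced substrate affinity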
GPR151 confirm: confirmation of human GPR151 activators. shares compounds with GPR151 ag. GPR151 PathHunter beta-arrestin cells, luminescence, 90 min; % of EA-reagent control over plate median. activation, % at 11.2 µM. 6,700 tested, under 10 active;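 active means mean percent activation across replicates above the confirmation screen cutoff of 4.91%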
GPR119 counter: activates human GPR119 in a GPR151 counter-screen; activation, % at 11.2 µM; hit rate 0.3% among 6,700; shares compounds with GPR151 ag; GPR119 PathHunter beta-arrestin cells, luminescence, 90 min; 0 = compound-well median, 100 = enzyme-acceptor control; AID 1508611;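 active means mean percent activation in the counterscreen above 29.09%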;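 further: counterscreen on off-target GPR119 to flag nonselective hits from the GPR151 activator screen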
* = called active by the depositor. Shown are actives, neighbours in structure and some others; about 3.4% of the full set was active somewhere.

`Cc1sc(NC(=O)c2cc3ccccc3oc2=O)nc1-c1ccc(Br)cc1` gave GPR151 ag 7.4*, TEAD-YAP inh -5.7, MITF inh -1.9, FBW7 activator 0.0, GPR151 confirm 1.9 and GPR119 counter -2.3.
CCc1nnc(NC(=O)c2ccccc2[N+](=O)[O-])s1 was read as GPR151 ag 1.0, TEAD-YAP inh -4.9, MITF inh 2.3 and FBW7 activator 0.0.
`Cc1ccc(S(=O)(=O)C2(C(=O)NCCc3ccccc3)CC2)cc1` gave GPR151 ag -0.9, TEAD-YAP inh 6.2, MITF inh 8.9 and FBW7 activator 0.7.
CC(C)Cc1nc2c3ccccc3ncn2n1 was read as GPR151 ag -0.3, TEAD-YAP inh -24.5, MITF inh 0.8 and FBW7 activator -0.1.
Screening COc1ccc(Cl)cc1S(=O)(=O)N1CCCC(C(=O)NCC(N)=O)C1 (configuration not stated) returned GPR151 ag 7.4*, TEAD-YAP inh -5.9, MITF inh -1.7, FBW7 activator -0.1, GPR151 confirm 0.6 and GPR119 counter 5.5.
COc1ccccc1/C=C/c1nn2c(COc3ccccc3)nnc2s1 was read as GPR151 ag 1.2, TEAD-YAP inh -5.0, MITF inh -10.1 and FBW7 activator 1.2.
For Cc1ccc2c(c1)CN(CCNC(=O)CCc1ccc(=O)[nH]n1)CC(C)O2 (configuration not stated) the results were GPR151 ag 5.3*, TEAD-YAP inh -6.4, MITF inh -6.6, FBW7 activator 0.0, GPR151 confirm 0.2 and GPR119 counter -0.1.
O=C(Cc1cccs1)Nc1nnc(SCc2ccccc2)s1 was read as GPR151 ag 5.1*, TEAD-YAP inh -5.3, MITF inh -3.3, FBW7 activator 0.1, GPR151 confirm 1.5 and GPR119 counter -0.1.
CCOc1ccc(N(C(C)C(=O)Nc2ccccc2Cl)S(C)(=O)=O)cc1 (configuration not stated) was read as GPR151 ag 0.6, TEAD-YAP inh 0.4, MITF inh -12.0 and FBW7 activator -0.2.
Screening CCCCNC(=O)Cn1nc(-c2ccccc2)ccc1=O returned GPR151 ag -0.4, TEAD-YAP inh 2.6, MITF inh 0.4 and FBW7 activator 0.1.
COc1cccc(C2CC(c3ccc(Cl)cc3)=NC(c3ccc(C(F)(F)F)cc3)N2)c1O (configuration not stated) was read as GPR151 ag 0.0, TEAD-YAP inh -21.1, MITF inh 6.1 and FBW7 activator 0.1.
Screening Nc1nc(Cl)cc(NCCN2CCOCC2)n1 returned GPR151 ag 1.8, TEAD-YAP inh 9.0, MITF inh 9.8 and FBW7 activator 0.0.
COc1ccc(CCN2C(=O)CC(Cc3ccc(Br)cc3)C2=O)cc1OC (configuration not stated) was read as GPR151 ag 5.6*, TEAD-YAP inh -4.3, MITF inh -0.3, FBW7 activator 0.1, GPR151 confirm -0.7 and GPR119 counter -6.8.
For CCOc1ccc(C2C(C(=O)Nc3ccc(F)c(Cl)c3)c3ccccc3C(=O)N2CCN2CCOCC2)cc1 (configuration not stated) the results were GPR151 ag 0.3, TEAD-YAP inh 7.4, MITF inh 2.3 and FBW7 activator 0.5.
For Cc1ccc(-c2nc(-c3cccnc3)no2)c(Cl)c1 the results were GPR151 ag -2.2, TEAD-YAP inh 22.0, MITF inh 0.9 and FBW7 activator 0.0.
For O=C(CSc1nnc2ccc(-c3ccc(Cl)cc3)nn12)N1CCCc2ccccc21 the results were GPR151 ag -0.5, TEAD-YAP inh -2.8, MITF inh 5.2 and FBW7 activator 0.1.
`O=C(NCc1ccccc1)/C(=C\c1cccc([N+](=O)[O-])c1)NC(=O)c1ccccc1Cl` gave GPR151 ag -1.3, TEAD-YAP inh 14.3, MITF inh 7.3 and FBW7 activator 0.6.
Screening CNC(=O)c1cncnc1Nc1cc(Nc2ccc3c(c2)CC(=O)N3)ncc1C(F)(F)F returned GPR151 ag 0.0, TEAD-YAP inh 25.2, MITF inh 2.4 and FBW7 activator 0.0.
`CC(C)N(CCNC(=O)c1cccc(N2CCN(c3ccccn3)CC2)n1)C(C)C` gave GPR151 ag -1.3, TEAD-YAP inh 9.5, MITF inh 8.0 and FBW7 activator 0.1.
Screening COc1ccnc(Cn2nc(C)c3cccn3c2=O)c1OC returned GPR151 ag 6.1*, TEAD-YAP inh 8.8, MITF inh 10.1, FBW7 activator 0.0, GPR151 confirm -0.2 and GPR119 counter -8.2.
For CCOc1ccccc1NC(=O)c1cc(S(=O)(=O)NCCC2=CCCCC2)ccc1F the results were GPR151 ag 0.6, TEAD-YAP inh 2.2, MITF inh 9.2 and FBW7 activator 0.0.
`O=[N+]([O-])c1ccccc1CNc1ccc(F)c(Cl)c1` gave GPR151 ag 5.9*, TEAD-YAP inh -10.0, MITF inh 7.4, FBW7 activator 0.0, GPR151 confirm 0.0 and GPR119 counter 0.4.
`Cc1cc(C)cc(NC(=O)C2CCN(c3nnc(-n4c(C)ccc4C)s3)CC2)c1` gave GPR151 ag 5.5*, TEAD-YAP inh 5.1, MITF inh 4.8, FBW7 activator 0.0, GPR151 confirm 0.0 and GPR119 counter -10.1.
Screening O=[N+]([O-])c1cc2c(c(CSc3nnc(NCc4ccccc4)s3)c1)OCOC2 returned GPR151 ag -0.6, TEAD-YAP inh -6.5, MITF inh 18.5 and FBW7 activator -0.3.
O=C(N/N=C/c1ccc(C(=O)O)cc1)C(=O)Nc1cccc(Br)c1 was read as GPR151 ag 9.3*, TEAD-YAP inh 5.8, MITF inh 1.3, FBW7 activator -0.1, GPR151 confirm 0.4 and GPR119 counter -0.3.
COc1ccc(C(=O)NC(C)c2nnc(SCC(=O)Nc3ccccc3)n2C)cc1 (configuration not stated) was read as GPR151 ag 9.6*, TEAD-YAP inh 10.9, MITF inh 0.0, FBW7 activator -0.2, GPR151 confirm 0.9 and GPR119 counter 2.6.
`COC(=O)c1ccc2c(c1)C(=O)/C(=C/c1ccccc1OC)O2` gave GPR151 ag 1.7, TEAD-YAP inh -2.7, MITF inh -2.2 and FBW7 activator 0.1.
Screening O=C(COc1ncnc2ccc(Br)cc12)Nc1ccc(F)c([N+](=O)[O-])c1 returned GPR151 ag 5.2*, TEAD-YAP inh -2.2, MITF inh 6.2, FBW7 activator 0.0, GPR151 confirm -0.9 and GPR119 counter -10.0.
For O=C(Nc1ccccc1C(=O)c1ccccc1)c1ccc(Nc2nc(-c3ccccc3)c3cc(Br)ccc3n2)cc1 the results were GPR151 ag 0.0, TEAD-YAP inh -0.4, MITF inh 3.3 and FBW7 activator 0.5.
`O=C(CNC(=O)c1cccc(F)c1)N/N=C/c1cc(I)ccc1O` gave GPR151 ag 5.0*, TEAD-YAP inh 12.4, MITF inh 7.9, FBW7 activator -0.3, GPR151 confirm -0.4 and GPR119 counter 2.6.
Cc1csc(NC(=O)CSCC(=O)Nc2ccccc2)n1 was read as GPR151 ag 6.9*, TEAD-YAP inh -8.3, MITF inh -8.8, FBW7 activator -0.2, GPR151 confirm 1.4 and GPR119 counter 6.3.
